Measurements reported in publication PMC5700166.
Where a chain is given by its changes, count along the chain named.

Legend:
Assay in all cases: protein-binding microarray (PBM); PBM: ~300 nM protein, 6 mM HEPES pH 7.8, 80 mM KCl, 0.5 mM EDTA, 0.5 mM EGTA, 6% glycerol, 35 ng/ul poly-dIdC, 1% milk, 1 h, room temperature; Ap Aiptasia and Nv Nematostella (sea anemones) / Co Capsaspora / Aq Amphimedon (sponge) / Dm Drosophila / Hu human; RHD is the Rel homology domain; high values mean tight binding
Conditions in all cases: dsDNA, one strand shown
GST-Ap-NF-kB RHD = target: T1, GST-Ap-NF-kB RHD (Exaiptasia pallida (Aiptasia), UniProt A0A913YAJ5 2-422)
T1 sequence: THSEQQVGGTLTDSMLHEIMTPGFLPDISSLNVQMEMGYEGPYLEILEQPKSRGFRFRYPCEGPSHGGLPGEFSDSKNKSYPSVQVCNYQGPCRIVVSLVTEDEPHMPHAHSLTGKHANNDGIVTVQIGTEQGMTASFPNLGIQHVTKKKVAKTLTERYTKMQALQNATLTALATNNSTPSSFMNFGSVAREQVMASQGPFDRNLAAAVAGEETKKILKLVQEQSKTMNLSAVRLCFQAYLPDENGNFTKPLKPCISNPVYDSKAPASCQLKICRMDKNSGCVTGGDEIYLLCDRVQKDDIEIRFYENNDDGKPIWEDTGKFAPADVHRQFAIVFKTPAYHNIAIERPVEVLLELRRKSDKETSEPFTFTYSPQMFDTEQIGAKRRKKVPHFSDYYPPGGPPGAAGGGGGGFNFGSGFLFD

[1] = target: T2, GST-Nv-NF-kB (Cys allele) (Nematostella vectensis, UniProt E5G601 2-411)
T2 sequence: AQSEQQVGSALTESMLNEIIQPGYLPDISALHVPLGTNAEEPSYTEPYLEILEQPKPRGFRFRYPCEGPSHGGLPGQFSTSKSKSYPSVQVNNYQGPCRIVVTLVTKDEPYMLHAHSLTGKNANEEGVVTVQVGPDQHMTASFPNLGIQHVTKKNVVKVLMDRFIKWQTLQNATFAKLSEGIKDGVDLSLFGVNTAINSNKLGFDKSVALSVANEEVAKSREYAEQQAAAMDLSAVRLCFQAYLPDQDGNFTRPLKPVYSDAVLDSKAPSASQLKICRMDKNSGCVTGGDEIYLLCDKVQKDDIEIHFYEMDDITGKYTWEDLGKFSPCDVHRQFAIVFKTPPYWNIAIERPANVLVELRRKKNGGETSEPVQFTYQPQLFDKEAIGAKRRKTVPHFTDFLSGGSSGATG

GST-Dm-Relish = target: T3, GST-Dm-Relish (Drosophila melanogaster, UniProt Q94527 99-473)
T3 sequence: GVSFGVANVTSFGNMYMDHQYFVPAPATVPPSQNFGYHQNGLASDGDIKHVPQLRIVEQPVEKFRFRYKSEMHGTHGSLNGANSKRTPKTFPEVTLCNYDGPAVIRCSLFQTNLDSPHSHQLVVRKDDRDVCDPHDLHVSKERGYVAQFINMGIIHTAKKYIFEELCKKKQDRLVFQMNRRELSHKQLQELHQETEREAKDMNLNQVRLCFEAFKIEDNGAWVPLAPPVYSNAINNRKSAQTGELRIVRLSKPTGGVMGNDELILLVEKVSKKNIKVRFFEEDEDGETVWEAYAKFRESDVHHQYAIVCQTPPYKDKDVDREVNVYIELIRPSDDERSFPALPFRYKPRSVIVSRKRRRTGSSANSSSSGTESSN

GST-Aq-NF-kB = target: T4, GST-Aq-NF-kB (Amphimedon queenslandica, UniProt A9Y5G7 2-389)
T4 sequence: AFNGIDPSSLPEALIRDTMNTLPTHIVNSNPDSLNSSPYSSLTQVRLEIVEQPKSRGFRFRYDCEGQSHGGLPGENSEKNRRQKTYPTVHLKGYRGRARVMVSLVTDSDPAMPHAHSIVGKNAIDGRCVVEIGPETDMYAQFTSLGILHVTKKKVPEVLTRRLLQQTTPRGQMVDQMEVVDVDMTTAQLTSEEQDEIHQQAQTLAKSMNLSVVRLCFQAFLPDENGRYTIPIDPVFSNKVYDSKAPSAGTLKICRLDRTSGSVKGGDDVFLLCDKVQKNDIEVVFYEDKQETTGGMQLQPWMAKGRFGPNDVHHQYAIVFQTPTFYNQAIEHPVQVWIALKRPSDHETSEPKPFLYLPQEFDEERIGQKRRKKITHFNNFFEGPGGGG

GST-Co-NF-kB = target: T5, GST-Co-NF-kB (Capsaspora owczarzaki, UniProt F1ARL5 200-546)
T5 sequence: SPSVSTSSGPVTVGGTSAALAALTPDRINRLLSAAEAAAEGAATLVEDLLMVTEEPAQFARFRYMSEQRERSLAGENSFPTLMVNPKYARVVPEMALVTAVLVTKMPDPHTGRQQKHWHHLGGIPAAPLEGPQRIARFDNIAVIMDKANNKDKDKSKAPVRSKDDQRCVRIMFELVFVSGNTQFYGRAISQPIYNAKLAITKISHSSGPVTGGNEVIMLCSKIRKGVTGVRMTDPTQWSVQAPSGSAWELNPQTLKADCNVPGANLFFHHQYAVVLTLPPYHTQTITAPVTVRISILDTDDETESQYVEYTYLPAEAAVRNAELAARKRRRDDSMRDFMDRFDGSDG

[2] = target: T6, GST-Nv-NF-kB (Ser allele) (Nematostella vectensis, UniProt A7UNT2 2-411)
T6 sequence: T2 sequence with Q21R, C66S, S207N, E215Q, V217A, E225K, A268E, D399E

Sequence	binding signal (GST-Ap-NF-kB RHD) [z-score]	binding signal [1] [z-score]	binding signal (GST-Dm-Relish) [z-score]	binding signal (GST-Aq-NF-kB) [z-score]	binding signal (GST-Co-NF-kB) [z-score]	binding signal [2] [z-score]
CCGATTAACATCAATGGGTTTTCTGATGTTAATCGGGTCTTGATTCGCTTGACGCTGCTG	1.73	1.21	2.88	1.85	–	–
CCGATTAACATCAGGTAATCCCATGATGTTAATCGGGTCTTGATTCGCTTGACGCTGCTG	2.95	1.6	6.13	3.49	–	–
CCGATTAACATCAACAAAGTCCCTGATGTTAATCGGGTCTTGATTCGCTTGACGCTGCTG	4.89	5.37	5.26	4.25	–	–
CCGATTAACATCACGGCAATCCCTGATGTTAATCGGGTCTTGATTCGCTTGACGCTGCTG	1.5	1.21	2.64	2.66	–	–
CCGATTAACATCAGGGAAGCACCTGATGTTAATCGGGTCTTGATTCGCTTGACGCTGCTG	4.67	5.46	9.38	6.3	–	–
CCGATTAACATCAGGACTTTACCTGATGTTAATCGGGTCTTGATTCGCTTGACGCTGCTG	1.18	3.27	5.92	4.69	–	–
CCGATTAACATCAGGGACCTCCCTGATGTTAATCGGGTCTTGATTCGCTTGACGCTGCTG	5.47	4.78	6.16	7.04	–	–
CCGATTAACATCAGGGGTTTAACTGATGTTAATCGGGTCTTGATTCGCTTGACGCTGCTG	2.44	2.32	3.3	3.04	–	–
CCGATTAACATCAGGAATAACCCTGATGTTAATCGGGTCTTGATTCGCTTGACGCTGCTG	1.87	2.62	3.23	5.81	–	–
CCGATTAACATCAGGGAAGCCCATGATGTTAATCGGGTCTTGATTCGCTTGACGCTGCTG	1.18	1.19	8.29	3.64	–	–
CCGATTAACATCAGGAAGTCCCATGATGTTAATCGGGTCTTGATTCGCTTGACGCTGCTG	4.82	5.32	6.71	4.99	–	–
CCGATTAACATCAGGGATTTACCTGATGTTAATCGGGTCTTGATTCGCTTGACGCTGCTG	4.76	5.65	9.23	6.8	–	–
CCGATTAACATCAGGGCAAACCCTGATGTTAATCGGGTCTTGATTCGCTTGACGCTGCTG	1.34	1.88	1.14	4.6	–	–
CCGATTAACATCAAGGGAAGCCCTGATGTTAATCGGGTCTTGATTCGCTTGACGCTGCTG	2.12	1.83	7.5	3.99	–	–
CCGATTAACATCAGGGGGGGAACTGATGTTAATCGGGTCTTGATTCGCTTGACGCTGCTG	6.55	–	5.17	4.84	8.33	–
CCGATTAACATCAGGGGGGGGGATGATGTTAATCGGGTCTTGATTCGCTTGACGCTGCTG	6.37	–	5.78	5.02	7.03	–
CCGATTAACATCAGGTAACCCCATGATGTTAATCGGGTCTTGATTCGCTTGACGCTGCTG	3.05	–	6.29	2.29	2.06	–
CCGATTAACATCATCCGCGGGAGTGATGTTAATCGGGTCTTGATTCGCTTGACGCTGCTG	1.05	–	–	1.92	1.38	–
CCGATTAACATCAGGTGTTCCCATGATGTTAATCGGGTCTTGATTCGCTTGACGCTGCTG	1.43	–	5.22	2.04	1.45	–
CCGATTAACATCAGGGGTACACATGATGTTAATCGGGTCTTGATTCGCTTGACGCTGCTG	1.77	–	1.13	1.07	4.09	–
CCGATTAACATCAAGGGGGGAAATGATGTTAATCGGGTCTTGATTCGCTTGACGCTGCTG	6.16	–	4.47	5.8	7.79	8.51
CCGATTAACATCAGGGGGGGAAATGATGTTAATCGGGTCTTGATTCGCTTGACGCTGCTG	6.79	–	5.34	5.89	10.2	7.98
CCGATTAACATCAGGGGGGGGAATGATGTTAATCGGGTCTTGATTCGCTTGACGCTGCTG	7.86	–	5.27	5.65	8.84	–
CCGATTAACATCATGGGGGGGAATGATGTTAATCGGGTCTTGATTCGCTTGACGCTGCTG	6.87	–	4.72	5.36	8.77	–
CCGATTAACATCATTTATCCCGGTGATGTTAATCGGGTCTTGATTCGCTTGACGCTGCTG	1.16	–	1.77	1.14	2.85	–
CCGATTAACATCAATTCCCCCCCTGATGTTAATCGGGTCTTGATTCGCTTGACGCTGCTG	8.18	–	6.09	6.45	8.87	7.32
CCGATTAACATCACGGATATCCCTGATGTTAATCGGGTCTTGATTCGCTTGACGCTGCTG	1.57	–	2.04	2.76	1.15	–
